HT1080 IDH1KD tx – qHTS for induction of synthetic lethality in tumor cells producing 2HG: qHTS for the HT-1080-IDH1KD cell line | HT-1080 IDH1 knockdown viability, ATP luminescence, 48 h | Potency, µM (titrated, usually from 46.1 µM), for inactives: at the highest dose activity, negative = toxicity, actives largely listed as cytotoxic | 2% of 360,000 active;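 note: potency is the fitted concentration of half-maximal effect; 0% = DMSO wells and -100% = cell-free medium wells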
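HT-1080-IDH1KD cells (IDH1 knocked down), 750/well in RPMI with 5% FBS, treated with compound 48 h at 37 degrees C. Viability by CellTiter-Glo luminescence, normalised to DMSO and no-cell wells; concentration-response curves classed.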
TDP1 cell CPT – qHTS for Inhibitors of human tyrosyl-DNA phosphodiesterase 1 (TDP1): qHTS in cells in presence of CPT; 12% of 420,000 active; chicken DT40 Tdp1-/-;hTDP1 cells + 20 nM CPT, ATP luminescence, 48 h; AID 686979, 2013; Potency, µM (series often up to 46.2 µM), without a hit: at the highest dose activity change, negative = growth inhibition, most hits filed as inhibitors; note: potency is the fitted concentration of half-maximal effect; nearly all actives have a fitted effect of over 55% in size
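Chicken DT40 Tdp1-/- cells stably complemented with human TDP1 were seeded at 400 cells/well in medium containing 20 nM camptothecin, exposed to pin-transferred compounds, and grown at 37 °C for at least 48 hr. Viability was read as ATP luminescence.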
DT40 TDP1 no CPT – qHTS for Inhibitors of human tyrosyl-DNA phosphodiesterase 1 (TDP1): qHTS in cells in absence of CPT | DT40 Tdp1-/- hTDP1 cells, no CPT, ATP luminescence, 48 h | Potency, µM (highest dose often 46.2 µM), without a hit: top-dose activity change, negative = growth inhibition, usual class: inhibitors | 15% of 420,000 active; note: potency is the fitted concentration of half-maximal effect; nearly all actives have a fitted effect of over 55% in size
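Growth of hTDP1-complemented DT40 Tdp1-knockout cells is measured by ATP luminescence after at least 48 hr compound exposure at 37 °C, with DMSO substituting for the 20 nM CPT used in the parallel screen.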
IL-1B inflam inh – qHTS for Inhibitors of Inflammasome Signaling: IL-1-beta AlphaLISA Primary Screen | THP-1 LPS/ATP IL-1B secretion, AlphaLISA, 16 h; stronger effect = lower value | activity change, % at 57.5 µM | 4.7% of 360,000 active | AID 743279, 2014; in the data active = activity change below about -50%; inconclusive = mostly about -30% to -49%
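THP-1 cells pretreated 1 hr with compounds (up to 57.5 uM final), then stimulated with LPS (250 ng/mL final) plus ATP (1.25 mM final); secreted IL-1B measured by AlphaLISA after 16 hr, decreased signal indicating inhibition.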
HT1080-NT tox – qHTS for induction of synthetic lethality in tumor cells producing 2HG: qHTS for the HT-1080-NT fibrosarcoma cell line | HT-1080-NT fibrosarcoma viability, CellTiter-Glo ATP luminescence, 48 h | AID 686970, 2013 | Potency, µM (doses to about 46.1 µM), for inactives: top-dose activity, negative = less viability, most hits filed as cytotoxic | 1.6% of 360,000 active;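 note: NT is the 2HG producing partner of a matched IDH1 knockdown line; potency is the fitted concentration of half-maximal effect; 0% = DMSO-treated cells and -100% = media-only wells without cells; nearly all actives have a fitted effect of over 55% in size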
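Fibrosarcoma NT cells, 750 per well in 5% FBS RPMI, were exposed to compound for 48 hours. Viability: CellTiter-Glo luminescence.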
An asterisk follows results filed as active; ? = inconclusive; · = not tested or not shown; [ ] = another dose, or the depositor's remark. The list is not random: actives were taken first. Their share in the collection is about 19%. Unless noted, calls come from the whole dose curve; as a rule, active = well fitted curve in the direction sought with a large enough effect; inconclusive = small, poorly fitted or top-dose-only effect, or another doubt; inactive = no such curve, though single readings can be large; an effect the other way counts as inactive or inconclusive. Unless noted, % is set by controls: 0 for no effect and ±100 for the full control effect.

SMILES | HT1080 IDH1KD tx | TDP1 cell CPT | DT40 TDP1 no CPT | IL-1B inflam inh | HT1080-NT tox
CCNc1nc2c(cnn2C)c(=O)[nH]1 | -14% | 4% | -7% | 6 | -4%
Cc1ccc(C)c(N2CCN(C(=O)C3CCN(c4nnc(N5CCCC5=O)s4)CC3)CC2)c1 | -3% | 23µM* | ? | ? | -4%
c1ccc(Cn2c(SCc3nc4ccccc4s3)nnc2-c2ccco2)cc1 | -5% | 15µM* | ? | -15 | -3%
CCCC[n+]1ccn(-c2nc3c([N+](=O)[O-])cccc3n2C)c1 | 1% | -20% | ? | 9 | 0%
CCCCn1c(N)c(N(CC(C)C)C(=O)c2cc(Cl)nc3ccccc23)c(=O)[nH]c1=O | -20% | 5% | -3% | 13 | -5%
Cc1cccc(C(=O)OC(C)CN2C(C)CCCC2C)c1 (configuration not stated) | 0% | 35% | -1% | 7 | 7%
Cc1cc(OCCCN2CCC(C(O)(c3ccccc3)c3ccccc3)CC2)ccc1Br | ? | 5.8µM* | 5.8µM* | -75* | 16µM*
O=C(CNC(=O)c1ccc(Cl)cc1Cl)OCc1nnc(-c2ccccc2)o1 | 3% | 14% | -5% | 11 | 11%
Cc1ccccc1CN(C)C(C)C(=O)Nc1ccccc1F (configuration not stated) | -5% | ? | 26µM* | 0 | -5%
O=C(NCc1ccccc1)N1CCN(c2ccc(Cl)c(Cl)c2)CC1 | ? | 18µM* | 5.8µM* | 39 | ?
Cc1ccc(/C=C/c2onc(C)c2S(=O)(=O)N2CCC(C(=O)Nc3ccc(OC(F)(F)F)cc3)CC2)cc1 | · | 12µM* | 13µM* | · | ·
Clc1ccc(-c2nnc(C34CC5CC(CC(C5)C3)C4)o2)cn1 | 22% | ? | 29µM* | 20 | 22%
N#Cc1ccccc1OCC(=O)Nc1ccc2c(c1)OCO2 | 24% | -4% | -21% | ? | 16%
Cc1ccc(Nc2nc(CSc3nnnn3-c3ccccc3)cs2)cc1 | -29% | ? | 18µM* | 23 | -27%
N/C(=N\OC(=O)c1ccc(=O)n(Cc2ccccc2)c1)c1ccccn1 | 2% | ? | ? | 3 | 2%
O=C(C1CC1)N1CCc2cc(S(=O)(=O)NCc3ccccc3)ccc21 | 1% | 23µM* | ? | 11 | ?
Cc1cc(C)c(S(=O)(=O)NCC(c2cccnc2)N2CCN(Cc3ccccc3)CC2)c(C)c1 (configuration not stated) | 9% | ? | ? | -8 | 0%
CCCCc1nn(-c2cc(Cl)ccc2OC)c2c1C(=O)CC(C)(C)C2 | 6% | 12µM* | 21µM* | -6 | 12%
Cc1ccccc1CSc1nnc(-c2cnccn2)n1C | 25% | -15% | -16% | -11 | 25%
CC(=O)c1cccc(S(=O)(=O)N2CCCC(c3nc4c(nnn4Cc4ccccc4Cl)c(=O)[nH]3)C2)c1 (configuration not stated) | ? | -18% | -27% | -70* | -25%
O=C(NCc1ccccc1F)c1cccc(S(=O)(=O)N2CCCCCC2)c1 | 3% | -22% | -12% | -2 | 2%[9.24 µM]
N#CC1=C(N)OC2=C(CCc3ccccc32)C1c1ccccc1 (configuration not stated) | 0.58µM* | 0.82µM* | 0.92µM* | 13 | 0.92µM*
CC1(C)CC(=O)c2sc(NS(=O)(=O)c3ccc(F)cc3)nc2C1 | 13% | 0% | 0% | 3 | 1%
Cc1[nH]c2c(F)cccc2c1CC(=O)NCCN1Cc2ccccc2OC(C)C1 (configuration not stated) | · | -9%[9.04 µM] | -9% | · | ·
CN(c1ccccc1)S(=O)(=O)c1ccc(NC(=S)NC(=O)c2ccccc2)cc1 | -9%[9.24 µM] | ? | 26µM* | 11 | -2%
SMILES | HT1080 IDH1KD tx | TDP1 cell CPT | DT40 TDP1 no CPT | IL-1B inflam inh | HT1080-NT tox
COc1cc(-c2nc(-c3ccc4c(c3)-c3ccccc3S4(=O)=O)c(-c3ccccc3)[nH]2)cc(OC)c1OC | 0% | 18µM* | 7.3µM* | -5 | -9%
COc1ccc(C(=O)NC(=S)NC(C)C)cc1Br | ? | ? | ? | 0 | ?
Cc1cc(C)c(C#N)c(SCCS(=O)(=O)c2ccc(Cl)cc2)n1 | -23% | ? | ? | -76* | -17%
CC(C)c1ccc(/C=N/NC(=O)c2nnn(-c3nonc3N)c2CSC2=NCCS2)cc1 | ? | ? | 21µM* | -87* | -13%
O=C(Cn1c(=O)n(-c2ccccc2)c(=O)c2sc3ccccc3c21)N1CCCC1 | · | -24% | -12% | · | ·
CC1CCC(Nc2nc3c(-c4ccc(Cl)cc4)nnn3c3ccccc23)CC1 (configuration not stated) | · | 1% | -19% | · | ·
CNC(=O)c1cc2c(cn1)[nH]c1ccccc12 | 5% | ? | ? | 45 | ?
COCCNC(=O)c1cc(-c2ccccc2)sc1N | 16% | ? | ? | -11 | 4%
N#CC1=C(N)NC(=S)C(C(N)=O)C1c1ccc([N+](=O)[O-])cc1 (configuration not stated) | -11% | 5% | -6% | 18 | -1%
CC(C)(C)CNC(=O)C1(C)CCN1C(=O)c1ccccc1CCc1ccccc1 (configuration not stated) | -20% | 21µM* | 16µM* | -18 | -1%
O=C(CN(Cc1ccccc1F)S(=O)(=O)c1ccc(Cl)cc1)NCCCO | -3% | -14% | -17% | 15 | -14%
COc1ccc(C(=O)NN(C)c2nc(-c3ccccc3)nnc2C(F)(F)F)cc1 | 9% | ? | 16µM* | -5 | 14%
CCC1CCc2sc(C(=O)NNC(=S)NCC3CCCO3)cc2C1 (configuration not stated) | -4% | ? | ? | 22 | 0%
COc1ccc(C[C@@H]2CN3C(=NC[C@@H]3C)N2C[C@H](C)NC(=O)c2ccc(C)c(Br)c2)cc1 | 0% | 18µM* | 15µM* | -17 | -27%
COc1ccc(CC(=O)Nc2ccc(-c3cn4cccc(C)c4n3)cc2)cc1OC | -1% | ? | 23µM* | -13 | 2%
CCO[C@@H]1OC(C(=O)N2CCCCCCC2)=C[C@H](c2ccc(C(F)(F)F)cc2)[C@H]1CCCO | -1% | ? | 23µM* | -16 | -3%

Screening data (PubChem)
